This is an account of results in PMC9838217, “Structure of SALL4 zinc finger domain reveals link between AT-rich DNA binding and Okihiro syndrome”.

Common to all, as to test: HT-SELEX; high values mean tight binding
Holding throughout (details): protein: recombinant; vector His6-GST; dsDNA, one strand shown

The target in one assay is T1, SALL4 ZFC4 WT (HT-SELEX) (Mus musculus, UniProt Q8BX22 870-940).
T1 sequence: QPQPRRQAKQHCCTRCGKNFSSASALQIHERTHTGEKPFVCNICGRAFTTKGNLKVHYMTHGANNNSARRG
A digest of the protocol:
(§1)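 Binding signal is expressed as fold change in each canonical k-mer's read fraction over the initial random library. To obtain it, 1 µg of purified recombinant mouse SALL4 zinc finger cluster 4 (residues 870–940) was incubated for 10 min at room temperature with library DNA (1.5 µg first cycle, 200 ng later cycles) in 100 µl of 10 mM Tris–HCl pH 7.5, 50 mM NaCl, poly(dI-dC) and DTT. Ni2+ bead-captured complexes went through washing, PCR amplification and reselection for up to 6 cycles, in triplicate, before MiSeq sequencing and scanning for 6-mers.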

Assay [1] concerns the target T2, SALL4 ZFC4 R900W (HT-SELEX) (Mus musculus, UniProt Q8BX22 870-940, R900W).
T2 sequence: T1 sequence with R31W
A digest of the protocol:
as §1

Assay [2] concerns the target T3, SALL4 ZFC4 G921D (HT-SELEX) (Mus musculus, UniProt Q8BX22 870-940, G921D).
T3 sequence: T1 sequence with G52D
A digest of the protocol: as §1

Residue numbers refer to the chain shown, from its start.

In the case of AGACCG, the binding signal was found to be 0.32 ± 0.0198 fold-change vs cycle 0 in the assay with SALL4 ZFC4 WT (HT-SELEX), 0.393 ± 0.0317 fold-change vs cycle 0 in assay [1] and 0.525 ± 0.0509 fold-change vs cycle 0 in assay [2].

Regarding AAGTCC, the binding signal was determined as 0.762 ± 0.0144 fold-change vs cycle 0 with SALL4 ZFC4 WT (HT-SELEX), 0.863 ± 0.0347 fold-change vs cycle 0 in assay [1] and 0.936 ± 0.0256 fold-change vs cycle 0 in assay [2].

For the sequence CCGGAA, the binding signal with SALL4 ZFC4 WT (HT-SELEX) amounted to 0.325 ± 0.0139 fold-change vs cycle 0; in assay [1], 0.368 ± 0.0111 fold-change vs cycle 0; in assay [2], 0.491 ± 0.0897 fold-change vs cycle 0.

As to TGTAAA, the binding signal turned out to be 1.93 ± 0.102 fold-change vs cycle 0 in the assay with SALL4 ZFC4 WT (HT-SELEX), 1.92 ± 0.0908 fold-change vs cycle 0 in assay [1] and 1.7 ± 0.134 fold-change vs cycle 0 in assay [2].

On to CGAGAC, for which the binding signal with SALL4 ZFC4 WT (HT-SELEX) stood at 0.365 ± 0.0341 fold-change vs cycle 0; in assay [1] it was 0.454 ± 0.0153 fold-change vs cycle 0; in assay [2], 0.565 ± 0.0671 fold-change vs cycle 0.

Turning to CATCAC, the binding signal with SALL4 ZFC4 WT (HT-SELEX) was 0.892 ± 0.0417 fold-change vs cycle 0; in assay [1] it was 0.975 ± 0.0159 fold-change vs cycle 0; in assay [2], 1.032 ± 0.00917 fold-change vs cycle 0.

As to TATTGA, the binding signal turned out to be 2.22 ± 0.167 fold-change vs cycle 0 with SALL4 ZFC4 WT (HT-SELEX), 2 ± 0.134 fold-change vs cycle 0 in assay [1] and 1.83 ± 0.179 fold-change vs cycle 0 in assay [2].

Take ATCACA: the results for the binding signal (with SALL4 ZFC4 WT (HT-SELEX); in assay [1]; in assay [2]) were 1.39 ± 0.0936 fold-change vs cycle 0, 1.48 ± 0.0843 fold-change vs cycle 0 and 1.43 ± 0.11 fold-change vs cycle 0, respectively.

ACCGGT: the binding signal with SALL4 ZFC4 WT (HT-SELEX) was found to be 0.368 ± 0.0353 fold-change vs cycle 0; in assay [1], 0.438 ± 0.0164 fold-change vs cycle 0; in assay [2] it was 0.518 ± 0.0665 fold-change vs cycle 0.

Consider ACTCAC, for which the binding signal in the assay with SALL4 ZFC4 WT (HT-SELEX) was determined as 0.877 ± 0.0278 fold-change vs cycle 0; in assay [1], 0.97 ± 0.0118 fold-change vs cycle 0; in assay [2], 1.02 ± 0.0114 fold-change vs cycle 0.

As to AATCAC, the binding signal in the assay with SALL4 ZFC4 WT (HT-SELEX) was found to be 1.31 ± 0.0497 fold-change vs cycle 0; in assay [1], 1.46 ± 0.03 fold-change vs cycle 0; in assay [2], 1.42 ± 0.0791 fold-change vs cycle 0.

With CTCATA, the results for the binding signal (with SALL4 ZFC4 WT (HT-SELEX); in assay [1]; in assay [2]) were 1.52 ± 0.0984 fold-change vs cycle 0, 1.48 ± 0.0543 fold-change vs cycle 0 and 1.41 ± 0.106 fold-change vs cycle 0, respectively.

In the case of CCTTAA, the binding signal with SALL4 ZFC4 WT (HT-SELEX) is 1.32 ± 0.0558 fold-change vs cycle 0; in assay [1], 1.49 ± 0.018 fold-change vs cycle 0; in assay [2], 1.37 ± 0.0901 fold-change vs cycle 0.

Consider AGTACT, for which the binding signal was determined as 1.32 ± 0.0981 fold-change vs cycle 0 in the assay with SALL4 ZFC4 WT (HT-SELEX), 1.45 ± 0.094 fold-change vs cycle 0 in assay [1] and 1.4 ± 0.116 fold-change vs cycle 0 in assay [2].

Turning to CTACCC, the values for the binding signal (with SALL4 ZFC4 WT (HT-SELEX); in assay [1]; in assay [2]) were 0.454 ± 0.0263 fold-change vs cycle 0, 0.523 ± 0.00774 fold-change vs cycle 0 and 0.607 ± 0.0541 fold-change vs cycle 0, respectively.

For the sequence AAAGTG, the binding signal came out at 1.1 ± 0.0306 fold-change vs cycle 0 in the assay with SALL4 ZFC4 WT (HT-SELEX), 1.23 ± 0.0192 fold-change vs cycle 0 in assay [1] and 1.22 ± 0.0345 fold-change vs cycle 0 in assay [2].

As for CGAAGA, the binding signal with SALL4 ZFC4 WT (HT-SELEX) was 0.723 ± 0.0365 fold-change vs cycle 0; in assay [1], 0.802 ± 0.0443 fold-change vs cycle 0; in assay [2], 0.859 ± 0.0315 fold-change vs cycle 0.

Regarding CTGGTA, the binding signal with SALL4 ZFC4 WT (HT-SELEX) amounted to 0.8022 ± 0.00263 fold-change vs cycle 0; in assay [1], 0.908 ± 0.0333 fold-change vs cycle 0; in assay [2] it was 0.954 ± 0.0144 fold-change vs cycle 0.

For the sequence AGAGAC, the binding signal was 0.8 ± 0.0496 fold-change vs cycle 0 with SALL4 ZFC4 WT (HT-SELEX), 0.927 ± 0.0137 fold-change vs cycle 0 in assay [1] and 0.985 ± 0.0357 fold-change vs cycle 0 in assay [2].

Take CAAGTG: the binding signal in the assay with SALL4 ZFC4 WT (HT-SELEX) was found to be 0.7915 ± 0.00346 fold-change vs cycle 0; in assay [1], 0.902 ± 0.026 fold-change vs cycle 0; in assay [2], 0.944 ± 0.0555 fold-change vs cycle 0.

For ATAGGG, the binding signal with SALL4 ZFC4 WT (HT-SELEX) came to 0.829 ± 0.0359 fold-change vs cycle 0; in assay [1], 0.924 ± 0.0323 fold-change vs cycle 0; in assay [2], 0.954 ± 0.0273 fold-change vs cycle 0.

As for AAGCTA, the binding signal in the assay with SALL4 ZFC4 WT (HT-SELEX) worked out at 1.18 ± 0.0764 fold-change vs cycle 0; in assay [1] it was 1.3 ± 0.0578 fold-change vs cycle 0; in assay [2] it was 1.28 ± 0.0869 fold-change vs cycle 0.

TAACGA: the binding signal in the assay with SALL4 ZFC4 WT (HT-SELEX) was determined as 1.27 ± 0.0588 fold-change vs cycle 0; in assay [1], 1.31 ± 0.0864 fold-change vs cycle 0; in assay [2], 1.26 ± 0.0862 fold-change vs cycle 0.

As to CTTCTA, the binding signal worked out at 1.36 ± 0.0301 fold-change vs cycle 0 with SALL4 ZFC4 WT (HT-SELEX), 1.53 ± 0.0956 fold-change vs cycle 0 in assay [1] and 1.4 ± 0.104 fold-change vs cycle 0 in assay [2].

On to ACGCAT, for which the binding signal stood at 0.526 ± 0.0513 fold-change vs cycle 0 in the assay with SALL4 ZFC4 WT (HT-SELEX), 0.556 ± 0.0269 fold-change vs cycle 0 in assay [1] and 0.714 ± 0.0322 fold-change vs cycle 0 in assay [2].

Turning to CAGAAC, the binding signal in the assay with SALL4 ZFC4 WT (HT-SELEX) came out at 0.725 ± 0.0111 fold-change vs cycle 0; in assay [1] it was 0.847 ± 0.0358 fold-change vs cycle 0; in assay [2], 0.863 ± 0.0478 fold-change vs cycle 0.

For the sequence ATGCGA, the binding signal stood at 0.525 ± 0.0387 fold-change vs cycle 0 with SALL4 ZFC4 WT (HT-SELEX), 0.556 ± 0.0155 fold-change vs cycle 0 in assay [1] and 0.689 ± 0.0646 fold-change vs cycle 0 in assay [2].

In the case of AAGTAG, the binding signal with SALL4 ZFC4 WT (HT-SELEX) worked out at 1.32 ± 0.0481 fold-change vs cycle 0; in assay [1], 1.52 ± 0.0706 fold-change vs cycle 0; in assay [2], 1.39 ± 0.0907 fold-change vs cycle 0.

On to CAGTTC, for which the binding signal in the assay with SALL4 ZFC4 WT (HT-SELEX) came out at 0.794 ± 0.00773 fold-change vs cycle 0; in assay [1] it was 0.912 ± 0.0408 fold-change vs cycle 0; in assay [2], 0.935 ± 0.0458 fold-change vs cycle 0.

As to GCATCC, the results for the binding signal (with SALL4 ZFC4 WT (HT-SELEX); in assay [1]; in assay [2]) were 0.382 ± 0.0508 fold-change vs cycle 0, 0.43 ± 0.0105 fold-change vs cycle 0 and 0.551 ± 0.0913 fold-change vs cycle 0, respectively.

Consider GACCTC, for which the binding signal with SALL4 ZFC4 WT (HT-SELEX) was 0.415 ± 0.0384 fold-change vs cycle 0; in assay [1], 0.51 ± 0.0119 fold-change vs cycle 0; in assay [2], 0.644 ± 0.0572 fold-change vs cycle 0.

As to TACCAA, the results for the binding signal (in the assay with SALL4 ZFC4 WT (HT-SELEX); in assay [1]; in assay [2]) were 1.27 ± 0.0357 fold-change vs cycle 0, 1.33 ± 0.0163 fold-change vs cycle 0 and 1.32 ± 0.055 fold-change vs cycle 0, respectively.

With AATGCC, the results for the binding signal (in the assay with SALL4 ZFC4 WT (HT-SELEX); in assay [1]; in assay [2]) were 0.502 ± 0.015 fold-change vs cycle 0, 0.5601 ± 0.00429 fold-change vs cycle 0 and 0.704 ± 0.0636 fold-change vs cycle 0, respectively.

ATTCTG: the binding signal with SALL4 ZFC4 WT (HT-SELEX) was 1.27 ± 0.0284 fold-change vs cycle 0; in assay [1], 1.35 ± 0.0356 fold-change vs cycle 0; in assay [2] it was 1.28 ± 0.0492 fold-change vs cycle 0.

On to ATCCGG, for which the values for the binding signal (with SALL4 ZFC4 WT (HT-SELEX); in assay [1]; in assay [2]) were 0.352 ± 0.0195 fold-change vs cycle 0, 0.41 ± 0.0188 fold-change vs cycle 0 and 0.52 ± 0.0559 fold-change vs cycle 0, respectively.

Regarding ATCTCC, the values for the binding signal (in the assay with SALL4 ZFC4 WT (HT-SELEX); in assay [1]; in assay [2]) were 0.945 ± 0.0285 fold-change vs cycle 0, 1.04 ± 0.0372 fold-change vs cycle 0 and 1.06 ± 0.0438 fold-change vs cycle 0, respectively.

Regarding AGTGAA, the binding signal came to 1.35 ± 0.0774 fold-change vs cycle 0 in the assay with SALL4 ZFC4 WT (HT-SELEX), 1.52 ± 0.125 fold-change vs cycle 0 in assay [1] and 1.39 ± 0.134 fold-change vs cycle 0 in assay [2].

In the case of CAGGAG, the binding signal with SALL4 ZFC4 WT (HT-SELEX) came out at 0.48 ± 0.0178 fold-change vs cycle 0; in assay [1], 0.596 ± 0.041 fold-change vs cycle 0; in assay [2] it was 0.676 ± 0.0293 fold-change vs cycle 0.

GACATC: the values for the binding signal (with SALL4 ZFC4 WT (HT-SELEX); in assay [1]; in assay [2]) were 0.75 ± 0.0336 fold-change vs cycle 0, 0.879 ± 0.011 fold-change vs cycle 0 and 0.967 ± 0.0135 fold-change vs cycle 0, respectively.

For the sequence AGTGGG, the binding signal was found to be 0.455 ± 0.0261 fold-change vs cycle 0 with SALL4 ZFC4 WT (HT-SELEX), 0.528 ± 0.0236 fold-change vs cycle 0 in assay [1] and 0.608 ± 0.0502 fold-change vs cycle 0 in assay [2].

For the sequence GACTAC, the figures for the binding signal (in the assay with SALL4 ZFC4 WT (HT-SELEX); in assay [1]; in assay [2]) were 0.777 ± 0.0619 fold-change vs cycle 0, 0.891 ± 0.0393 fold-change vs cycle 0 and 0.967 ± 0.0652 fold-change vs cycle 0, respectively.

On to AAGAAC, for which the binding signal turned out to be 1.29 ± 0.0399 fold-change vs cycle 0 with SALL4 ZFC4 WT (HT-SELEX), 1.49 ± 0.0657 fold-change vs cycle 0 in assay [1] and 1.38 ± 0.123 fold-change vs cycle 0 in assay [2].
